What all share (assay): NCI-60 one-dose screen, 48 h (100 = growth as untreated, 0 = no growth, -100 = all killed)
In one test the test system is SK-MEL-2 melanoma. The following applies: 10 µM unless noted.
Another test concerns EKVX NSCLC. The conditions noted are these: 10 µM unless noted.
The test system of the next test is SN12C renal. The conditions noted are these: 10 µM unless noted.
The next test concerns UO-31 renal. The following applies: 10 µM unless noted.
Another test deals with TK-10 renal. The conditions noted are these: 10 µM unless noted.
For another test, the system named is CAKI-1 renal. The following applies: 10 µM.
In another test the test system is A498 renal. The conditions noted are these: 10 µM unless noted.
The next test deals with CCRF-CEM leukemia. The following applies: 10 µM unless noted.
The next test deals with MOLT-4 leukemia. The following applies: 10 µM unless noted.
In a further test the test system is SR leukemia. The following applies: 10 µM unless noted.
The test system of the next test is RPMI-8226 leukemia. The following applies: 10 µM unless noted.
A further test has as its system OVCAR-8 ovarian. The following applies: 10 µM unless noted.
The test system of the next test is OVCAR-4 ovarian. The following applies: 10 µM unless noted.
A further test concerns SK-OV-3 ovarian. The following applies: 10 µM unless noted.
For the next test, the system named is IGROV1 ovarian. The following applies: 10 µM unless noted.
The test system of a further test is OVCAR-3 ovarian. The following applies: 10 µM unless noted.
The subject of another test is HS 578T breast. The following applies: 10 µM unless noted.
In a further test the test system is NCI/ADR-RES ovarian. The conditions noted are these: 10 µM unless noted.
Another test relates to ACHN renal. The following applies: 10 µM unless noted.
The test system of another test is OVCAR-5 ovarian. The following applies: 10 µM unless noted.

This is part of a sample that, as a whole, favours compounds with a hit. Of some 83,000 tested, about 20% had one in any assay.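 96-well plates, one dose, 48 hours. Percent growth reported; active if below 10.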 Unmarked numbers belong to inactive results. The source made the active and inactive calls.

With `COc1ccc(C[C@H](N)C(=O)N[C@@H]2[C@@H](CO)OC(n3cnc4c(N(C)C)ncnc43)[C@@H]2O)cc1` (stereo partly drawn), the growth with SK-MEL-2 melanoma is -74.4% (active); in the test on EKVX NSCLC, -47.2% (active); in the test with SN12C renal, -13.3% (active); with UO-31 renal, 16.2%; in the test on TK-10 renal, -75.7% (active); in the test on CAKI-1 renal, 42.8%. In addition, the growth was -65.6% (active) with A498 renal; -3.9% (active) in the test on CCRF-CEM leukemia; -22.3% (active) with MOLT-4 leukemia; -37.7% (active) in the test with SR leukemia; 12.5% in the test with RPMI-8226 leukemia; -52.3% (active) in the test on OVCAR-8 ovarian. The growth in the test with OVCAR-4 ovarian was -32.9% (active); with SK-OV-3 ovarian, -25.3% (active); in the test on IGROV1 ovarian it was -42.3% (active); in the test with OVCAR-3 ovarian, -94.7% (active); in the test with HS 578T breast, 11.8%; with NCI/ADR-RES ovarian, 93.4%.

As for `CCc1cccc(-c2ccccc2)c1`, the growth in the test with SK-MEL-2 melanoma was 116%; with EKVX NSCLC, 102%; with SN12C renal, 99.5%; in the test with UO-31 renal, 87.8%; in the test with TK-10 renal, 106%; in the test on ACHN renal it was 108%. For the same compound, the growth is 8.01% (active) with CCRF-CEM leukemia; 88% in the test on MOLT-4 leukemia; 52.4% in the test on SR leukemia; 80.5% in the test on RPMI-8226 leukemia; 101% with OVCAR-8 ovarian; 104% in the test on OVCAR-5 ovarian. Further, the growth in the test with OVCAR-4 ovarian was 101%; with SK-OV-3 ovarian it was 103%; in the test with IGROV1 ovarian it was 107%; in the test on OVCAR-3 ovarian, 109%; in the test on NCI/ADR-RES ovarian, 111%.

Regarding `CC(CN(C)C)CN1c2ccccc2CCc2ccccc21` (stereo not drawn), the growth was 88.8% with SK-MEL-2 melanoma; 80.6% in the test with EKVX NSCLC; 73.7% with SN12C renal; 38.9% in the test with UO-31 renal; 87.2% in the test on TK-10 renal; 70.6% in the test on CAKI-1 renal. Moreover, the growth in the test with A498 renal was 104%; in the test on CCRF-CEM leukemia, 87.1%; in the test with MOLT-4 leukemia, 81.2%; with SR leukemia, 91.4%; with OVCAR-8 ovarian, 106%; with OVCAR-4 ovarian, 78.7%. Also, the growth in the test on SK-OV-3 ovarian is 95%; in the test with IGROV1 ovarian it was 62%; in the test with OVCAR-3 ovarian, 111%; in the test with HS 578T breast it was 86.4%; in the test on NCI/ADR-RES ovarian it was 76.4%.

Regarding `COc1cc2c(cc1OCCCCC(=O)Nc1ccc(-c3nc4ccccc4s3)cc1)N=C[C@@H]1CCCN1C2=O`, the growth with SK-MEL-2 melanoma is -2.21% (active); with EKVX NSCLC, 2.66% (active); with SN12C renal, 15.3%; with UO-31 renal, -31.6% (active); in the test on TK-10 renal it was -0.417% (active); in the test with ACHN renal it was 1.84% (active). Besides, the growth in the test on A498 renal is -79.3% (active); in the test with MOLT-4 leukemia it was -31.7% (active); in the test on SR leukemia, -55.4% (active); in the test with RPMI-8226 leukemia, -58.3% (active); in the test on OVCAR-8 ovarian it was -8.71% (active); in the test with OVCAR-5 ovarian, 4.91% (active). Besides, the growth was -11.9% (active) in the test with OVCAR-4 ovarian; 22.4% in the test with SK-OV-3 ovarian; -17.1% (active) in the test on IGROV1 ovarian; -37.5% (active) in the test on HS 578T breast; 67.6% in the test with NCI/ADR-RES ovarian.

As to `CC(NCCC(c1ccccc1)c1ccccc1)c1ccccc1` (stereo not drawn), the growth was 79% in the test with SK-MEL-2 melanoma; 44.1% with EKVX NSCLC; 86.4% in the test with SN12C renal; 32.6% in the test with UO-31 renal; 57.5% in the test on TK-10 renal; 42.3% in the test with CAKI-1 renal. Further, the growth is 63.8% in the test on A498 renal; 48% with CCRF-CEM leukemia; 17.8% in the test on MOLT-4 leukemia; -35.6% (active) in the test on SR leukemia; 26.3% with RPMI-8226 leukemia; 84.3% in the test with OVCAR-8 ovarian. Besides, the growth with OVCAR-4 ovarian was 64.9%; with SK-OV-3 ovarian, 99.1%; in the test on IGROV1 ovarian, 55.6%; with OVCAR-3 ovarian it was 78.4%; in the test on HS 578T breast it was 82.8%; with NCI/ADR-RES ovarian it was 79.1%.

Turning to `COC1OCC(OS(=O)(=O)c2ccc(C)cc2)C(OC(=O)c2ccccc2)C1OC(=O)c1ccccc1` (stereo not drawn), the growth is 36.1% with SK-MEL-2 melanoma; 53.4% with EKVX NSCLC; 74.3% with SN12C renal; 48.3% in the test on UO-31 renal; 88% in the test with TK-10 renal; 54% in the test on ACHN renal. Besides, the growth was 87.4% with A498 renal; 48.9% in the test with MOLT-4 leukemia; 39.6% in the test with SR leukemia; 45.5% in the test on RPMI-8226 leukemia; 69.3% in the test with OVCAR-8 ovarian; 72.5% with OVCAR-5 ovarian. Also, the growth with OVCAR-4 ovarian was 57%; in the test with SK-OV-3 ovarian, 86.1%; in the test with IGROV1 ovarian, 37.8%; with OVCAR-3 ovarian, -12.4% (active); in the test with NCI/ADR-RES ovarian, -6.71% (active).

Turning to `CCCCCCCCCCCC(=O)OCCNC(=O)C[n+]1ccccc1`, the growth in the test with SK-MEL-2 melanoma is 97.7%; with EKVX NSCLC it was 91.8%; in the test on SN12C renal, 102%; in the test on UO-31 renal it was 83%; with TK-10 renal, 101%; in the test with ACHN renal, 99.9%. Moreover, the growth in the test with CCRF-CEM leukemia was 98.1%; in the test with MOLT-4 leukemia, 104%; with SR leukemia it was 104%; in the test on RPMI-8226 leukemia, 100%; in the test with OVCAR-8 ovarian, 97.4%; in the test on OVCAR-5 ovarian it was 113%. For the same compound, the growth in the test with OVCAR-4 ovarian is 105%; in the test on SK-OV-3 ovarian, 96.7%; in the test with OVCAR-3 ovarian, 115%; with HS 578T breast, 139%; in the test with NCI/ADR-RES ovarian, 113%.

For the compound `OCCOCC(F)(F)F`, the growth in the test on SK-MEL-2 melanoma was 119%; in the test on EKVX NSCLC it was 97.9%; in the test on SN12C renal, 116%; in the test with UO-31 renal it was 94.1%; in the test on TK-10 renal, 116%; in the test on ACHN renal, 108%. For the same compound, the growth in the test with CCRF-CEM leukemia is -0.0215% (active); with SR leukemia, 78.7%; with RPMI-8226 leukemia, 90.2%; in the test on OVCAR-8 ovarian, 116%; with OVCAR-5 ovarian, 96%; in the test on OVCAR-4 ovarian, 100%. Besides, the growth with IGROV1 ovarian was 113%; in the test on OVCAR-3 ovarian, 109%; in the test with NCI/ADR-RES ovarian, 106%.

For `CC(=O)O[C@@H]1[C@@H](OC(C)=O)[C@H](OC(C)=O)CO[C@H]1Nc1cccc2ccccc12`, the growth in the test on SK-MEL-2 melanoma was 82.3%; in the test on EKVX NSCLC, 99.8%; in the test on SN12C renal, 94.3%; with UO-31 renal, 62.4%; in the test with TK-10 renal it was 115%; in the test with ACHN renal, 98.8%. The growth in the test on A498 renal was 101%; in the test on CCRF-CEM leukemia, 71.7%; with RPMI-8226 leukemia, 87.9%; with OVCAR-8 ovarian, 102%; in the test with OVCAR-5 ovarian, 100%; in the test on OVCAR-4 ovarian, 103%. In addition, the growth in the test on SK-OV-3 ovarian is 105%; in the test on IGROV1 ovarian it was 97.9%; in the test with OVCAR-3 ovarian it was 95.7%; in the test with HS 578T breast it was 96.3%; in the test with NCI/ADR-RES ovarian, 95.9%.

These data come from PubChem BioAssay (NCI).
